Source: PubChem
USP28 block: human USP28 deubiquitinase inhibition. Q96RU2. purified USP28, Ub-rhodamine cleavage fluorescence, 30 min. inhibition, % at 25 µM. 47,000 tested, 3% active
OTUD3 inh: inhibitors of human OTUD3 deubiquitinase. inhibition, % at 25 µM. 47,000 tested, 0.7% active. AID 1645858. purified OTUD3, Ub-rhodamine fluorescence, 2 h
Target sequence (Q5T2D3 whole entry, looked up): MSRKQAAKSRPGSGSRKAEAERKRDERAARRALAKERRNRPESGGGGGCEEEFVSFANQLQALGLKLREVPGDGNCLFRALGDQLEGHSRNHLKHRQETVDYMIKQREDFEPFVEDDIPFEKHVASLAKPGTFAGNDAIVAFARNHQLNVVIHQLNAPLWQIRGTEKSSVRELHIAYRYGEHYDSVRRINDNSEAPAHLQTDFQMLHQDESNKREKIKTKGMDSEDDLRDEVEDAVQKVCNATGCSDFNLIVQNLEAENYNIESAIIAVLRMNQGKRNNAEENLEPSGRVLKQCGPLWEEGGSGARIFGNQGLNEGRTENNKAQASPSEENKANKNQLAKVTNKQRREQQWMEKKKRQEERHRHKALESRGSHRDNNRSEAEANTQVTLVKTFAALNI
An asterisk follows results filed as active; x = not tested or not shown. Most compounds without a hit are left out; they make up all but 3.3% or so of the library. Cut-off read from the data, not from the text of the source: active = inhibition above about 30%; inactive = the rest.

SMILES	USP28 block	OTUD3 inh
O=C(COc1cccc(Cl)c1)N1CCSc2ccccc21	39*	22
COc1ccccc1NC(=O)NC1CCN(c2ccc(F)cc2)C1=O (configuration not stated)	0	8
COc1cccc(C(=O)Nc2nc(-c3ccco3)c(-c3ccco3)s2)c1	0	25
COc1ccc(OC)c(NC(=O)Cn2c(=O)n(CC3CCC(C(=O)NCCc4ccccc4)CC3)c(=O)c3ccccc32)c1 (configuration not stated)	23	93*
Cn1c(CCN2CCCC2)nc2cc(NC(=O)c3ccccc3)ccc21	3	-6
COc1ccc(N2CCN(CC(O)COCc3ccc(Cl)cc3)CC2)cc1 (configuration not stated)	-14	-4
COc1ccc(N2CCCn3c2nc2c3c(=O)n(C)c(=O)n2C)cc1	11	16
CSc1cccc(NC(=O)CCc2nc3cccnc3n2Cc2ccccc2)c1	-15	-12
Cc1nc(-c2nccn2C)cc(C2CCN(C(=O)c3scnc3C)CC2)n1	7	16
O=C(NCc1cccnc1)C1CCN(c2cc(N3CCOCC3)ncn2)CC1	13	12
O=C(NCc1ccc2c(c1)OCO2)C1=CCN(Cc2cccc(F)c2)CC1	0	0
COC(=O)CSc1nc2ccccc2c(=O)n1Cc1ccco1	12	12
Cc1cccc(-n2cc(-c3ccccc3)c3c(NCc4ccccn4)ncnc32)c1	7	0
CC(C)COc1ccc(-c2nonc2NC(=O)C2COc3ccccc3O2)cc1 (configuration not stated)	9	9
O=C(Cn1cnc(-c2noc(-c3ccc(F)cc3)n2)c1)Nc1ccccc1F	0	10
COc1ccc(S(=O)(=O)N2CCCCC2)cc1NC(=O)c1ccc(OCC2CCCO2)cc1 (configuration not stated)	11	5
CC(C)(C)c1ccc(Oc2coc3cc(OCC(=O)O)ccc3c2=O)cc1	6	3
Cc1ccc(C(=O)Nc2ccc(S(=O)(=O)N3CCCC3)cc2)cc1Br	78*	10
CCN1C[C@H]2C3(CCN(C(=O)Cc4cccc(OC)c4)CC3)CC[C@@]2(C(=O)N(C)C)C1	8	9
CCCCCCCc1cc(OC(=O)c2c(CCCCCCC)cc(O)cc2O[C@@H]2O[C@H](CO)[C@@H](O)[C@H](O)[C@H]2O)cc(O)c1C(=O)O	102*	102*
CC(CCc1ccccc1)NC(=O)Cn1cccc1C(=O)c1ccccc1 (configuration not stated)	38*	4
Cc1cccc(OCC(O)CN2CCCCCC2)c1C (configuration not stated)	-3	-2
CC(=O)c1cccc(NC(=O)c2ccc3c(c2)CCN3C(=O)C2CC2)c1	23	-6
O=C1C/C(=C\c2cccc(Cl)c2)Cc2ccccc21	54*	27
Cc1ccc2c(c1)c(=O)cc(C(F)(F)F)n2C[C@H]1CCCN1C(=O)C(C)(C)C	2	4
SMILES	USP28 block	OTUD3 inh
CCOc1ccc(N(Cc2cc3cc(OC)ccc3[nH]c2=O)S(=O)(=O)c2ccccc2)cc1	-7	0
O=C(NCCCN1CCc2ccccc2C1)c1cc2c(s1)CS(=O)(=O)C2	41*	-16
Cc1noc(-c2cccn(Cc3cccc(C(F)(F)F)c3)c2=O)n1	76*	12
Cc1cc(N2CCC(NC(=O)NCc3ccccc3)C2=O)ccc1F (configuration not stated)	0	-2
Cn1c(CNS(=O)(=O)c2ccc(Cl)cc2)nnc1SCc1cccc(C(F)(F)F)c1	7	-5
Cc1ccccc1Cc1nc(-c2ccnc(N3CCOCC3)c2)no1	32*	9
COc1ccc(C(=O)Nc2ccc(S(=O)(=O)N3CCCCC3)cc2)cc1	66*	-2
CC(C)c1nc2sc3c(NCCN4CCOCC4)ncnc3c2c2c1CCC2	35*	7
COc1cc(C(=O)OCc2ccc(O[C@@H]3O[C@H](CO)[C@@H](O)[C@H](O)[C@H]3O)cc2)ccc1O	-62	11
COc1cc2c(cc1OC)-c1cc(OCC(C)C)nc(=O)n1CC2	-39	-36
O=C(Nc1cccnc1Cl)c1cc(-c2ccco2)on1	x	1
COc1ccc2c(C)cc(SCC(=O)Nc3nsc(-c4ccc(C)cc4)n3)nc2c1	55*	47*
Cc1ccc(C)c(S(=O)(=O)Nc2ccc(C(=O)N3CCCC3c3cccnc3)cc2)c1 (configuration not stated)	-10	-4
COc1ccc(C(=O)Nc2ccc3c(c2)Sc2ncccc2C(=O)N3C)cn1	65*	-3
O=C(Nc1ccc2c(c1)N(C(=O)C1CCCC1)CC2)c1c(F)cccc1F	93*	7
CC(C)=CCC/C(C)=C/Cc1c(O)cc2c(c1O)C(=O)OC2	74*	79*
Cc1nn(-c2nc3ccccc3s2)c2c1C(c1c(F)cccc1F)CC(=O)N2 (configuration not stated)	1	5
Cc1ccc(CCNC(=O)c2cc(Nc3ccccc3C)nc3ccccc23)cc1	3	-9
Cc1ccc(Cn2nnc(C(=O)N3CCSCC3)c2-n2cccc2)cc1	22	3
COc1ccc(NC(=O)C(C)n2nc(-c3ccccc3)c3cc(Cl)ccc32)cc1 (configuration not stated)	-9	-10
O=C(NCC1CC1)C1(Cc2ccccc2)CCOCC1	8	6
COc1cc(NC(=O)c2cc(CN3CCOCC3)on2)cc(OC)c1	54*	3
Cc1noc2nc(C)n(CC(=O)NCCc3ccccc3)c(=O)c12	-2	-3
CCCCOc1ccc(C(=O)Nc2nonc2C)cc1	9	-4
COc1ccccc1-n1cc(-c2ccc(C)cc2)nc1S(=O)(=O)CC(=O)Nc1ccc(F)cc1	4	0
SMILES	USP28 block	OTUD3 inh
COc1ccc(NC(=O)COc2ccccc2-c2nnc(-c3ccccc3)o2)cc1	8	4
COc1ccc(Cn2c(=O)n(C)c3ncncc32)cc1F	1	9
O=C(Cn1cnc2ccccc2c1=O)c1c[nH]c2ccccc12	32*	0
Cc1n[nH]c(C)c1C(C)C(=O)Nc1ccccc1C(F)(F)F (configuration not stated)	10	15
CN1C(=O)OC[C@@H]2CCN(C(=O)c3ccc(C(=O)O)cc3)C[C@H]21	-6	-1
CCc1onc(C)c1C1CCCN1S(=O)(=O)c1ccccc1 (configuration not stated)	-10	-5
COc1cc(OC)cc(C(=O)Nc2ccc3c(c2)Sc2ncccc2C(=O)N3C)c1	-18	-9
Cc1cc(C)n(-c2ccnc(N3CCC(C(=O)N4CCN(c5ccccn5)CC4)CC3)n2)n1	30*	4
O=C(CSc1ccc2nnc(-c3cccc(F)c3)n2n1)N1CCCc2ccccc21	44*	40*
O=C(Nc1ccc2c(c1)OCCO2)C1CCN(C(=O)c2cc(-c3cccnc3)n[nH]2)CC1	53*	-4
COc1ccc(-c2cc3nc([C@@H](C)NC(=O)c4ccc5c(c4)OCO5)nn3cn2)cc1	64*	21
CCc1ccc(NC(=O)COC(=O)Cn2cnc3ccccc32)cc1	32*	1
O=C(NCCc1cccc(Cl)c1)c1ccc(-c2ccccc2)cc1	15	6
COc1ccc(COc2ccc(-n3cnnn3)cc2)cc1F	-8	-4
COc1ccc(C2CCCN2Cc2nc(N)nc(N)n2)c(OC)c1 (configuration not stated)	-73	-62
